Only some compounds are listed: those with a hit (about 2.3% of all), similar ones and a draw of the others.
Apoferritin bind: qHTS Assay for Identification of Novel General Anesthetics; Ferritin light chain (Equus caballus), P02791; apoferritin/1-aminoanthracene competitive binding, fluorescence; AID 485281, 2010; Potency, µM (titrated, usually from 77.5 µM), for the others: at the highest dose activity change, negative = displacement, most hits filed as inhibitors; hit rate 0.074% among 350,000; note: potency is the fitted concentration of half-maximal effect; % is set by controls: 0 for no effect and ±100 for the full control effect; nearly all actives have a fitted effect of over 20% in size
Target sequence (P02791 2-175 limits assumed): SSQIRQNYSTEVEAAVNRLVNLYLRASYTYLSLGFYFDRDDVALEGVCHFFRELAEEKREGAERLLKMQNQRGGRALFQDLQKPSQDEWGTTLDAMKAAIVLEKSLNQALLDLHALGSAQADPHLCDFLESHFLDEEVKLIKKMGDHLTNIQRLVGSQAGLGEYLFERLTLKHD
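Apoferritin-based anesthetic binding model; compound displacement of fluorescent 1-AMA measured as endpoint fluorescence after 10 minutes at room temperature, scaled to free-ligand and complex controls.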
Nrf2 ARE act: qHTS of Nrf2 Activators. AREc32 ARE-luciferase reporter (MCF7-derived line), luminescence, 24 h. Potency, µM (doses to about 46.1 µM), without a hit: at the top dose activation, actives largely listed as activators. AID 624171, 2012. hit rate 0.31% among 410,000; note: potency is the fitted concentration of half-maximal effect; % of control where 0% means no effect; nearly all actives have a fitted effect of over 65% in size
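AREc32_Fluc, 1000 cells/well, OPTI-MEM + 5% FBS, o/n 37 deg C 5% CO2; 23 nL cpd by pin tool, 24 hr; Steady-Glo 30 min RT, luminescence.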
A549 viability: Nrf2 qHTS screen for inhibitors: counterscreen for cytotoxicity. AID 504648, 2011. hit rate 0.16% among 390,000. Potency, µM (doses to about 46 µM), for the others: top-dose activity change, negative = cytotoxicity, actives largely listed as inhibitors. A549 ARE-Fluc cells, CellTiter-Fluor viability, 18-24 h; note: potency is the fitted concentration of half-maximal effect; % is set by controls: 0 for no effect and ±100 for the full control effect
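A549 ARE_Fluc cells in 5% FBS OPTI-MEM were exposed to compounds in concentration-response for 18-24 h at 37 deg C. Viability was read by CellTiter-Fluor fluorescence (Ex 405/Em 525) after 30 min, before the luciferase read.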
Nrf2 inh: Nrf2 qHTS screen for inhibitors; A549 ARE-Fluc reporter, luciferase luminescence, 18-24 h; Potency, µM (top dose mostly 46 µM), for the others: top-dose activity change, negative = inhibition, usual class: inhibitors; hit rate 2.1% among 360,000; AID 504444, 2011; note: potency is the fitted concentration of half-maximal effect; % is set by controls: 0 for no effect and ±100 for the full control effect; nearly all actives have a fitted effect of over 60% in size
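Reporter: ARE-Fluc in A549. Exposure: 18-24 h, 37 °C, 5% CO2, 5% FBS OPTI-MEM. Readouts: fluorescent cytotoxicity (CellTiter-Fluor), then luminescent Nrf2 signal after BugLite.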
IDH1 R132H inh: qHTS for Inhibitors of mutant isocitrate dehydrogenase 1 (IDH1): qHTS. Isocitrate dehydrogenase [NADP] cytoplasmic (Homo sapiens), O75874. IDH1-R132H enzyme, NADPH consumption, diaphorase/resazurin fluorescence. Potency, µM (series often up to 76.6 µM), for the others: at the top dose activity change, negative = inhibition, usual class: inhibitors. hit rate 0.093% among 390,000. AID 602179, 2012; note: potency is the fitted concentration of half-maximal effect; % is set by controls: 0 for no effect and ±100 for the full control effect; nearly all actives have a fitted effect of over 65% in size
Target sequence (O75874 whole entry R132H, stated change not applied): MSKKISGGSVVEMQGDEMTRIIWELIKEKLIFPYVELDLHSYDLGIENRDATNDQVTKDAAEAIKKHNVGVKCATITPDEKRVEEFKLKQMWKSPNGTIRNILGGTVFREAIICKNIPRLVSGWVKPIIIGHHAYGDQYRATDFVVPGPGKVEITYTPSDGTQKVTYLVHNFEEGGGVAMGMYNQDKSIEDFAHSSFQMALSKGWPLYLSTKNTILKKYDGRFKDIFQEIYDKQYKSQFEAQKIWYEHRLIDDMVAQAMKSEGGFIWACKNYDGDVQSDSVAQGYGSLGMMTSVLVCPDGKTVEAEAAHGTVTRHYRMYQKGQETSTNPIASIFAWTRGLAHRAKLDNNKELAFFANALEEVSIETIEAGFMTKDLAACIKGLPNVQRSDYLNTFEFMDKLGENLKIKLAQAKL
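IDH1-R132H (0.5 ug/mL) preincubated 30 min with compound, then NADPH (0.016 mM) and alpha-KG (2 mM) added; 80 min at RT, pH 7.5. Remaining NADPH coupled via diaphorase/resazurin to fluorescence (540/590 nm); concentration-response curves normalized to no-enzyme control.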
Giardia kill: Small Molecules that selectively kill Giardia lamblia: qHTS | Giardia lamblia trophozoite viability | activity change, % at 7.66 µM, hits read low | hit rate 0.15% among 340,000 | AID 540267, 2011; in the data active = activity change below about -80%; inconclusive = between about -30% and that limit;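 note: parasites exposed to compound for two days anaerobically before the ATP read; % is set by controls: 0 for no effect and ±100 for the full control effect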
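Giardia lamblia trophozoites (100 cells/well) were incubated with compounds for 48 h at 37 deg C under anaerobic conditions. Viability was read as ATP content by one-step luminescence after 15-30 min at room temperature.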
The depositor's hits bear a star; ? = inconclusive; . = no result shown; ! = a repeat was not active; [ ] = another dose, or the depositor's remark. Unless noted, calls come from the whole dose curve; as a rule, active = well fitted curve in the direction sought with a large enough effect; inconclusive = small, poorly fitted or top-dose-only effect, or another doubt; inactive = no such curve, though single readings can be large; an effect the other way counts as inactive or inconclusive.

SMILES	Apoferritin bind	Nrf2 ARE act	A549 viability	Nrf2 inh	IDH1 R132H inh	Giardia kill
C=CCC[C@@H](Cc1ccc(F)cc1)C(=O)OC[C@@H](NC(=O)[C@@H](CC=C)CC(=O)N(CCO)Cc1ccccc1)c1ccccc1	.	-3.5%	?	23.1µM*	2.8%	-3.8
OC[C@@H]1O[C@@H](Oc2ccc(O)cc2)[C@H](O)[C@@H](O)[C@@H]1O	-1.4%	.	.	.	.	.
COc1ccccc1NC(=O)CN1C(=O)C(c2ccc(F)cc2)=NC12CCCCC2	?	3.6%	-6.3%	16.4µM*	.	.
O=C(CCCc1nc(-c2ccc(Cl)cc2)no1)Nc1cccnc1	-7.7%	-1.0%	.	10.3µM*	3.6%	2.2
O=C(C1CCCCC1)N1CCN=C1SCc1cccc([N+](=O)[O-])c1	?	4.4%	-2.0%	20.6µM*	0.2%	14.9
O=C(O)CC1(CC(=O)Nc2cc(C(F)(F)F)cc(C(F)(F)F)c2)CCCCC1	-5.3%	3.0%	-6.0%	23.1µM*	8.2%	8.5
COc1cccc(-c2cc3nc(NCc4ccccc4F)n(C)c(=O)c3s2)c1	.	4.6%	.	.	.	.
CCOc1ccccc1NC(=O)C(=O)c1cc(C)n(-c2cccc(C)c2C)c1C	-1.2%	4.8%	-1.4%	7.5%	-2.6%	.
O=C(CCS(=O)(=O)c1cccc2nsnc12)Nc1ccc(F)cc1	-2.6%	5.5%	5.2%	-5.8%[9.27 µM]	-14.1%	.
CSc1nc2nccc(-c3ccc(Oc4ccccc4)cc3)n2n1	?	0.2%	2.4%	18.4µM*	12.1%	13.5
O=C(O)c1ccccc1-c1c2cc(I)c(=O)c(I)c-2oc2c(I)c(O)c(I)cc12	-7.3%	-0.7%	9.2µM*	-26.9%	?	-4.7
O=C1N(Cc2cccc(C(F)(F)F)c2)c2ccccc2S(=O)(=O)N1c1cccc(Cl)c1	43.7%	-0.7%	-4.7%	.	1.6%	.
Cc1ccc(Cn2cc(CCC(=O)NCC(C)c3ccccc3)c3ccccc32)cc1 (configuration not stated)	61.5%	2.2%	?	18.4µM*	-13.4%	.
COc1cccc(CNc2cc(C)nc3nc(-c4ccc(C)cc4)nn23)c1	-19.7%	3.3%	10.1%	.	-4.3%	.
COc1ccc(/C(C)=N/NC(=O)c2nnn(-c3nonc3N)c2-c2ccccc2)cc1	-11.3%	0.0%	1.0%	-15.4%	2.3%	19.8
O=C(Nc1ccc(N2CCN(c3ncccc3C(F)(F)F)CC2)nc1)c1cccs1	-17.8%	-2.9%	?	20.6µM*	2.2%	5.3
Nc1ccn(C(C=O)CC(C=O)CO)c(=O)n1 (configuration not stated)	.	0.5%	.	.	.	.
O=c1c(=O)n(-c2cccc(Cl)c2)ccn1Cc1cccc(F)c1	5.7%	-1.6%	-0.5%	11.4%	18.8%	.
Cc1ccc(N(C)C(=O)N2CCN(S(=O)(=O)c3ccc(C)cc3)CC2)cc1	-12.4%	4.0%	-2.3%	-24.7%	2.6%	-11.9
O=C(OCC#CCSc1nnc(-c2cccc3ccccc23)o1)c1ccccc1F	.	.	-1.9%	9.1%	.	.
COc1ccc2c(n1)Sc1nc3ccccc3nc1N2	-4.2%	4.47µM*	0.5%	?	5.2%	4.1
Cc1cc(=O)oc2cc(OCc3ccc(C(=O)N4CCN(c5ccc([N+](=O)[O-])cc5)CC4)cc3)ccc12	-2.3%	-2.0%	-10.4%	-29.7%	-14.0%	4.1
COc1ccc(C(=O)Nc2cccc(-c3nc4ncccc4o3)c2C)cc1OC	4.3%	0.3%	?	18.4µM*	-0.8%	-17.1
COc1ccc(-c2ccc(CCC(=O)O)n2-c2ccc(Cl)cc2C)cc1	-8.0%	16.4%	-3.7%	-3.9%	.	.
Cc1ccc(Cl)cc1N1CCN(C(=O)C(C)n2ncn3cccc3c2=O)CC1 (configuration not stated)	-23.3%	0.1%	?	18.4µM*!	?	26.3
SMILES	Apoferritin bind	Nrf2 ARE act	A549 viability	Nrf2 inh	IDH1 R132H inh	Giardia kill
CN(C)S(=O)(=O)c1cccc(N=C2NN=C(c3ccccc3)CS2)c1	-14.2%	11.0%	?	?	39.8µM*	-5.3
CCN1C(=O)c2ccccc2S(=O)c2ccc(C(=O)N3CCN(c4cc(Cl)ccc4C)CC3)cc21 (configuration not stated)	-22.0%	4.3%	-27.1%	?	12.0%	.
Cc1ccc(Cn2c(SCc3ccc(C(=O)NC4CCCCC4)cc3)nc3ccncc32)cc1	-7.7%	3.8%	-16.5%	20.6µM*	-19.9%	.
CN1CCCC2(CCCN(Cc3nc(Cc4cccc(C(F)(F)F)c4)no3)C2)C1 (configuration not stated)	-18.9%	5.4%	0.9%	8.8%	0.0%	-16.5
Cc1ccc(-c2cc(-c3ccco3)c3c(N)c(C(=O)NN)oc3n2)cc1	-4.9%	5.4%	-19.0%	8.2µM*	?	4.6
Cc1ccc2cccc(NC(=O)c3ccc(-c4cc(Cl)ccc4Cl)o3)c2n1	-4.4%	-1.2%	-0.5%	8.4%	-1.8%	.
Cn1nc(-c2ccccn2)nc2c(=O)n(C)c(=O)nc1-2	-3.4%	-3.3%	3.26µM*	3.66µM*	28.8%	-7.5
Cc1ccsc1CNC(=O)C1(C)CCCN1CC(C)C (configuration not stated)	.	0.0%	.	.	.	.
COc1ccc(C(=O)Nc2ccc(-c3cc4ccccc4oc3=O)c(C)c2)cc1OC	53.6%	0.0%	-9.4%	13µM*	.	.
CCC1CN(C(=O)N2CCC(C(=O)NCCc3cc(OC)ccc3OC)CC2)c2ccccc2O1 (configuration not stated)	-6.3%	-0.3%	-8.2%	23.1µM*	-0.9%	.
O=C(NCc1ccccc1Cl)c1ccc(Cn2c(SCc3ccccc3)nc3cccnc32)cc1	-13.9%	4.6%	?	?	0.0%	.
COc1ccc(NC(=O)CSc2ccc(NC(C)=O)cc2)cc1S(=O)(=O)N1CCOCC1	.	-0.2%	3.8%	1.0%	-1.2%	-11.1
CCn1nnc2cc(C(=O)Nc3ccc(C)cc3Br)ccc21	5.8%	0.4%	21.9%	?	-1.0%	.

Assay outcomes from PubChem BioAssay.
